KAT2A inh: inhibitors of human GCN5L2 histone acetyltransferase | Q92830 | GCN5L2 HAT assay, ThioGlo1 CoA-SH fluorescence | Potency, µM (series often up to 58.9 µM), without a hit: at the top dose activity change, negative = inhibition, actives largely listed as inhibitors | hit rate 0.21% among 390,000; further: potency means the concentration at half of the fitted maximal effect; on the % scale 0 is the no-effect control and ±100 the full control effect
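GCN5L2 (20 nM) in 50mM HEPES pH 7.5, 0.1mM EDTA, 0.01% Tween-20 preincubated 15 min with compounds at room temperature. Reaction started with H3(1-25) 75uM, acetyl-CoA 70uM, ThioGlo1 50uM; CoA-thiol fluorescence (Ex340/Em540) read at 0 and 20 min.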
BAZ2B block: inhibitors of human BAZ2B bromodomain. Q9UIF8. AlphaScreen BAZ2B-H3K14Ac peptide displacement. Potency, µM (top dose mostly 114 µM), for the others: top-dose activity change, negative = inhibition, actives largely listed as inhibitors. hit rate 4.4% among 360,000. AID 504333; further: potency means the concentration at half of the fitted maximal effect; on the % scale 0 is the no-effect control and ±100 the full control effect; nearly all actives have a fitted effect of over 60% in size
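BAZ2B 50 nM plus b-H3(5-23)K14Ac 50 nM, PBS pH 7.4/0.01% Tween-20, 30 min RT; compound added (max 110 uM), 30 min RT; streptavidin donor/Ni-chelate acceptor beads 10 ug/mL final, 20 min dark; AlphaScreen read.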
PLK1 PBD block: PLK1 (human) polo-box domain binding inhibition; P53350; Plk1 PBD binding of FITC phosphopeptide, fluorescence polarization; hit rate 2.8% among 360,000; Potency, µM, without a hit: max response, negative = inhibition, usual class: inhibitors; AID 720504; further: potency means the concentration at half of the fitted maximal effect; series mostly up to about 57 µM; on the % scale 0 is the no-effect control and ±100 the full control effect; nearly all actives have a fitted effect of over 65% in size
Target sequence (P53350 whole entry, looked up, the tested form may be a part): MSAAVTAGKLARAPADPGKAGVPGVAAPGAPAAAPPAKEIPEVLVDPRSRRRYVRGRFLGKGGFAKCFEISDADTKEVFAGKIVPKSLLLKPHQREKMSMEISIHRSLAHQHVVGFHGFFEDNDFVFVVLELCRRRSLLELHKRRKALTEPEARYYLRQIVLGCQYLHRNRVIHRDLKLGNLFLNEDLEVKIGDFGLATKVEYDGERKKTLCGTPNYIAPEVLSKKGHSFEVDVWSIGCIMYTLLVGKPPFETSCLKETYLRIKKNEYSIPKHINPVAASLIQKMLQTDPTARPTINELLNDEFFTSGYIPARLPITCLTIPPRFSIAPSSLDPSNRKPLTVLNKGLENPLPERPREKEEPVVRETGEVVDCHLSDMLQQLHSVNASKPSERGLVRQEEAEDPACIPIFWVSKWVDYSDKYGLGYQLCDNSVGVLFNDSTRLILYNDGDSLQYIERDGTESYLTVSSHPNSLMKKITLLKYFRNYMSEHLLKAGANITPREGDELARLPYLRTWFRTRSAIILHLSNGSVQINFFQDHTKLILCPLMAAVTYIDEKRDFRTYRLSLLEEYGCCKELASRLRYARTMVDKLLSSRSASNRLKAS
HP1b chromo inh: blocks HP1-beta chromodomain binding to methylated histone tails. P83916. AlphaScreen HP1-beta / biotin-H3K9me3 peptide binding. Potency, µM (highest dose often 114 µM), without a hit: at the top dose activity change, negative = inhibition, actives largely listed as inhibitors. hit rate 0.56% among 390,000; further: potency means the concentration at half of the fitted maximal effect; nearly all actives have a fitted effect of over 70% in size
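AlphaScreen: HP1-beta (50 nM) preformed 30 min with biotin-H3(1-18)K9me3 peptide (50 nM) in PBS pH 7.4, 0.01% Tween-20. Compound added for 30 min at RT, then streptavidin donor/nickel chelate acceptor beads (10 ug/mL) for 30 min.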
PI5P4K alpha inh: PI5P4K alpha (human) kinase inhibition. P48426. PI5P4Kalpha enzyme, ADP-Glo luminescence, 60 min; active compounds read low. max response, %. hit rate 1.2% among 330,000; active means max response of -50% or lower; inconclusive means between -30% and -50%; inactive means -30% or higher; further: value at the top dose of about 77 µM; on the % scale 0 is the no-effect control and ±100 the full control effect
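ADP-Glo luminescence end-point read after a 60 min room-temperature kinase reaction of PI5P4Kalpha plus substrate, initiated with ATP at 5 microM final. Buffer: 0.038 M HEPES pH 7.4, EGTA, 0.1% CHAPS, 5% DMSO.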
JMJD2A Tudor inh: inhibitors of human JMJD2A Tudor domain. O75164. AlphaScreen JMJD2A-Tudor / H3K4me3 peptide binding. Potency, µM (highest dose often 114 µM), inactives show top-dose activity change, negative = inhibition, usual class: inhibitors. hit rate 4.4% among 390,000; further: potency means the concentration at half of the fitted maximal effect; on the % scale 0 is the no-effect control and ±100 the full control effect; nearly all actives have a fitted effect of over 50% in size
TbPYK confirm: confirmation of Trypanosoma brucei pyruvate kinase inhibitors. shares compounds with PLK1 PBD block. recombinant TbPYK, Kinase-Glo ATP luminescence. Potency, µM (doses to about 76.9 µM), inactives show at the highest dose activity change, negative = inhibition, actives largely listed as inhibitors. hit rate 67% among 890; further: potency means the concentration at half of the fitted maximal effect; on the % scale 0 is the no-effect control and ±100 the full control effect; nearly all actives have a fitted effect of over 70% in size
TbPYK orthogonal: TbPYK inhibition, orthogonal confirmation. shares compounds with PLK1 PBD block. recombinant TbPYK, ADP-Glo luminescence, 60 min. Potency, µM (series often up to 76.9 µM), without a hit: at the top dose activity change, negative = inhibition, most hits filed as inhibitors. hit rate 62% among 890. AID 720584; further: potency means the concentration at half of the fitted maximal effect; on the % scale 0 is the no-effect control and ±100 the full control effect; nearly all actives have a fitted effect of over 75% in size
Numbers without * were called inactive; [ ] = remark or other dose. Compounds with a hit are over-represented: about 7% of the library has one in this group of screens. Unless noted, the call rests on the fitted dose curve; in most records, active means well fitted curve in the direction sought with a large enough effect; inconclusive means small, poorly fitted or top-dose-only effect, or another doubt; inactive means no such curve, though single readings can be large; an effect the other way counts as inactive or inconclusive.

Cc1noc(NS(=O)(=O)c2ccc(NC(=O)CSc3nc4c(cc3C#N)CCC4)cc2)c1C was read as KAT2A inh 0%, BAZ2B block inconclusive, PLK1 PBD block inconclusive, HP1b chromo inh -1%, PI5P4K alpha inh -11, JMJD2A Tudor inh 25µM*, TbPYK confirm inconclusive and TbPYK orthogonal 32µM*.
For CC1CCN(CCc2nc3cc(NC(=O)C(C)C)ccc3n2C)CC1 the results were KAT2A inh -18%, BAZ2B block 10%, PLK1 PBD block 2%, HP1b chromo inh 40%, PI5P4K alpha inh 2 and JMJD2A Tudor inh 10%.
`CCOc1ccccc1CNC(=O)C1CCN(S(=O)(=O)c2ccc3[nH]c(=O)ccc3c2)CC1` gave KAT2A inh 6%, BAZ2B block 3%, HP1b chromo inh 14%[57 µM] and JMJD2A Tudor inh -18%.
For CCOc1ccccc1N1C(=O)CC(Sc2n[nH]c(-c3ccccc3)n2)C1=O (centres undefined) the results were KAT2A inh -21%, BAZ2B block inconclusive, PLK1 PBD block 7.5µM*, HP1b chromo inh 13µM*, PI5P4K alpha inh -18, JMJD2A Tudor inh 1.4µM*, TbPYK confirm 7.1µM* and TbPYK orthogonal 13µM*.
Cc1nn(C)c(Sc2ccccc2N)c1[N+](=O)[O-] was read as KAT2A inh -8%, BAZ2B block -37%, PLK1 PBD block 13µM*, HP1b chromo inh -17%, PI5P4K alpha inh -24, JMJD2A Tudor inh 18µM*, TbPYK confirm 13µM* and TbPYK orthogonal 13µM*.
CSc1ccc(CNCc2ccco2)cc1 was read as KAT2A inh 0%, BAZ2B block -31%, PLK1 PBD block 0%, HP1b chromo inh 16%, PI5P4K alpha inh -5 and JMJD2A Tudor inh -18%.
Cc1cccc(OCCOCCSc2ncccn2)c1 was read as KAT2A inh 3%, BAZ2B block 11%, PLK1 PBD block 1%, HP1b chromo inh 45%, PI5P4K alpha inh -6 and JMJD2A Tudor inh 9%.
Cc1ccc2oc(=O)c3cc(C(=O)Nc4cccc(C#N)c4)sc3c2c1 was read as KAT2A inh -2%, BAZ2B block -30%, HP1b chromo inh 44% and JMJD2A Tudor inh 3%.
Screening COc1ccccc1-n1c(=S)[nH]c2c(sc(=S)n2-c2ccccc2)c1=O returned KAT2A inh 1%, BAZ2B block -16%, PLK1 PBD block -16%, HP1b chromo inh 23%, PI5P4K alpha inh -12, JMJD2A Tudor inh inconclusive, TbPYK confirm 32µM* and TbPYK orthogonal 18µM*.
Screening COc1ccc(-c2csc(N(CC(C)C)C(=O)c3ccco3)n2)cc1 returned KAT2A inh -6%, BAZ2B block inconclusive, PLK1 PBD block -24%, HP1b chromo inh 17%, PI5P4K alpha inh 19 and JMJD2A Tudor inh 6%.
Screening CCCCNC(=O)C1CCN(S(=O)(=O)c2cc(Br)cc3c2N(C(=O)CC)CC3)CC1 returned KAT2A inh -1%, BAZ2B block -2%, HP1b chromo inh 9% and JMJD2A Tudor inh -16%.

Screening results as filed in PubChem BioAssay.
